Reference: PubChem BioAssay
The source made the active and inactive calls.

Test: optical density shifts of acrAB sulA E. coli – strain DRC41, OD650, 48 h, E. coli filamentation inducer project, primary screen (AID 1152);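 further: E. coli MC1000 strain DRC41 lacking acrAB efflux pump and sulA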
Conditions: higher = more signal, called active from +8 up or from −8 down

z-score, inactive:
CN(C)C(=O)[C@]1(Cc2ccccc2N=[N+]=[N-])N=C(c2ccc(OCCCO)cc2)O[C@@H]1c1ccccc1 0.327, CCCCCC1=C2CNC(CCC)(C(=O)OC)C=C2C(C)C1=O (stereo not given) -1.11, COCCOC(=O)N1C(=O)[C@@]2(c3cc(C#CCCO)ccc31)[C@H](C(=O)N1CCc3cc(OC)c(OC)cc3C1)[C@H]1C(=O)O[C@H](c3ccccc3)[C@H](c3ccccc3)N1[C@@H]2c1ccc(O)cc1 0.38, O=C(NCc1ccccc1)[C@@]1(Cc2ccccc2)N=C(c2ccc(OCCCO)cc2)O[C@H]1c1ccccc1 0.179, CC(C)c1ccc(NN2C(C(O)c3cc(C(F)(F)F)cc(C(F)(F)F)c3)C=CC3C(=O)N(c4ccccc4)C(=O)C32)cc1 (stereo not given) -2.06, CN1C(=O)[C@]2(Cc3ccccc3)N=C(c3ccc(OCCCO)cc3)O[C@@H]2c2ccccc21 -0.105, CC(C)(C)OC(=O)CC[C@]1(C(=O)NCC(O)CO)COC(c2ccc(OCCCO)cc2)=N1 (stereo not given in full) -0.0886, CCOC(=O)C[C@H]1[C@H](OC(=O)c2cc3ccccc3oc2=O)[C@@H](NC(=O)Cc2ccc(OC)cc2)c2cc(OCCCO)ccc2N1C(=O)c1ccccc1 0.386, COc1ccc(CCNC(=O)[C@@]2(Sc3ccc(C)cc3)CC(=O)N(C3CCCCC3)[C@@H]2c2ccc(CO)cc2I)cc1 -0.0948, COc1ccc(C(=O)O[C@H]2CC[C@]3(C)C4=C(CCC3C2(C)C)[C@]2(C)CC[C@H]([C@H](C)CCCC(C)C)[C@@]2(C)CC4)cc1 (stereo not given in full) 3.06, CCOC(=O)C[C@H]1[C@H](OC(=O)Cc2ccc3c(c2)OCO3)[C@@H](NC(=O)c2ccc3ccccc3c2)c2cc(OCCCO)ccc2N1C(=O)c1ccccc1 1.87, CCN(CC)c1ccc(N2CC=CC34O[C@@H]5/C=C\CCCOC(=O)C5[C@H]3C(=O)N(CCO)[C@@H]4C2=O)cc1 (stereo not given in full) -0.0626, C=CCNC(=O)[C@@H]1[C@H]2C(=O)O[C@H](c3ccccc3)[C@H](c3ccccc3)N2[C@H](c2ccccc2OCCO)[C@@]12C(=O)N(C(=O)OCCOC)c1ccc(C#CCNC(N)=O)cc12 -0.302, O=C1C[C@]2(c3ccc([N+](=O)[O-])cc3)C(=O)N(CCN3CCOCC3)c3cc(CO)ccc3[C@H]2N1C1CCCCC1 0.918, CN1C(=O)C2C=CC(C(O)C3CC=CCC3)N(NC(=O)OC(C)(C)C)C2C1=O (stereo not given) -1.49, COCCCNC(=O)C1N=C(c2ccc(OCCCO)cc2)N(c2ccccc2)O1 (stereo not given) 0.768, C=C(COC)/C(=C/C[C@H](OC(=O)c1ccncc1)c1ccc(OCCO)cc1)c1cnc2ccccc2c1 -0.469, C=CC[C@@]1(C(=O)N(C)C)N=C(c2ccc(OCCCO)cc2)O[C@@H]1c1ccccc1N=[N+]=[N-] 0.722, C=CCOC(=O)[C@H]1[C@@H]2C(=O)O[C@@H](c3ccccc3)[C@@H](c3ccccc3)N2[C@@H](c2ccc(OCCOC(=O)[C@@H]3C[C@@H]4C(=O)N[C@@H](CCCC[N+](C)(C)C)C(=O)N4[C@@H]3c3ccc(O)cc3)cc2)[C@]12C(=O)Nc1ccccc12 0.443, O=C1NC(=O)C2C1C=CC(C(O)c1cccc3ccccc13)N2Nc1ccccn1 (stereo not given) -0.0275, COc1ccc(C(=O)Nc2cccc(CN3C(=O)[C@]4(O[C@H](CCO)[C@@H]([Si](C)(C)c5ccc(OC)cc5)[C@@H]4C)c4ccccc43)c2)cc1 -0.172, COC(=O)c1c(CC[C@@H](CO)NC(=O)N2CCC[C@H]2Cn2cc(-c3ccccn3)nn2)oc(C(C)=O)c1C(=O)OC 1.04, C=CCN1C(=O)[C@]2(O[C@H](CCO)[C@@H]([Si](C)(C)c3ccc(OC)cc3)[C@@H]2C)c2cc(N3C(=O)c4cccc5cccc3c45)ccc21 0.568, O=C(NCc1ccccc1)[C@@]1(CCS(=O)(=O)c2ccccc2)N=C(c2ccc(OCCCO)cc2)O[C@H]1c1ccccc1 1.06, CC(C)C(=C=CC[C@@H](O)c1ccccc1OCCO)CCO 0.351, O=C(NCC(F)(F)F)[C@@H]1c2ccccc2C(=O)N(C2CCCCC2)[C@H]1c1ccc(CO)cc1 -0.36, CN1C(=O)C2C=CC(C(O)c3cccs3)N(Nc3ccccc3)C2C1=O (stereo not given) -1.6, COc1cc2c(cc1O)C(C1CC1)N(Cc1cc3c(cc1Br)OCO3)CC2 (stereo not given) -1.46, COCCOC(=O)N1C(=O)[C@@]2(c3cc(C#CCCO)ccc31)[C@H](c1ccc(OCCO)cc1)N1[C@H](c3ccccc3)[C@H](c3ccccc3)OC(=O)[C@H]1[C@@H]2C(=O)N1CCN(c2ncccn2)CC1 -0.304, O=C1O[C@H](c2ccccc2)[C@H](c2ccccc2)N2[C@H]1[C@@H](C(=O)NC[C@H](O)c1ccccc1)[C@]1(C(=O)Nc3ccccc31)[C@H]2c1ccc(OCCO)cc1 -1.26, O=C1c2ccccc2[C@](Cc2ccccc2I)(C(=O)NC2CC2)[C@H](c2ccc(CO)cc2)N1C1CCCCC1 0.0304, CC(=O)NCCCC[C@@H]1NC(=O)[C@@H]2C[C@H](C(=O)NCCCCCCNC(=O)CS)[C@H](c3cccc(OCCO)c3)N2C1=O -0.493, COCCOC(=O)N1C(=O)[C@@]2(c3cc(C#CC4=CCCCC4)ccc31)[C@H](C(=O)N1CCc3cc(OC)c(OC)cc3C1)[C@H]1C(=O)O[C@H](c3ccccc3)[C@H](c3ccccc3)N1[C@@H]2c1ccc(OCCO)cc1 -0.332, COCCOC(=O)N1C(=O)[C@@]2(c3cc(C#CC4=CCCCC4)ccc31)[C@H](C(=O)Nc1nc3ccccc3s1)[C@H]1C(=O)O[C@H](c3ccccc3)[C@H](c3ccccc3)N1[C@@H]2c1ccccc1OCCO 0.687, COc1ccc(C(O)C2C=CC3C(=O)N(c4ccccc4)C(=O)C3N2Nc2ccc(C(C)C)cc2)cc1OCc1ccccc1 (stereo not given) -3.31
